For 61 compounds, inhibition results are on record in PubChem BioAssay AID1445 (SRMLSC, 2008).

Hit rate of the full screen: of about 220,000 compounds, about 910 (0.41%) were called active.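 Rule for the calls: active = primary inhibition above the hit cutoff, then over 50% inhibition at one or more dose response concentrations (cut at about 23% in these data, passing the limit was not always enough); inconclusive = conflicting primary data, or primary hits not chosen for dose response; inactive = low primary inhibition, or under 50% at every dose.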 This excerpt belongs to a sample that is enriched for actives. Results with a measured potency or affinity are listed apart.

In this experiment the target is Aminopeptidase N (Plasmodium falciparum (isolate 3D7)) (UniProt O96935). Kind of experiment: P. falciparum M1AAP inhibitors, biochemical, fluorogenic H-Leu-NHMec substrate, 1536-well (AID 1445).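 Note: plate controls were DMSO full reaction for no effect and no enzyme background for full effect.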 The following applies: recombinant M1AAP, H-Leu-NHMec fluorogenic kinetic assay; at 30 µM, hits give high values unless noted.
Aminopeptidase N (Plasmodium falciparum (isolate 3D7)), sequence (O96935 whole entry, looked up): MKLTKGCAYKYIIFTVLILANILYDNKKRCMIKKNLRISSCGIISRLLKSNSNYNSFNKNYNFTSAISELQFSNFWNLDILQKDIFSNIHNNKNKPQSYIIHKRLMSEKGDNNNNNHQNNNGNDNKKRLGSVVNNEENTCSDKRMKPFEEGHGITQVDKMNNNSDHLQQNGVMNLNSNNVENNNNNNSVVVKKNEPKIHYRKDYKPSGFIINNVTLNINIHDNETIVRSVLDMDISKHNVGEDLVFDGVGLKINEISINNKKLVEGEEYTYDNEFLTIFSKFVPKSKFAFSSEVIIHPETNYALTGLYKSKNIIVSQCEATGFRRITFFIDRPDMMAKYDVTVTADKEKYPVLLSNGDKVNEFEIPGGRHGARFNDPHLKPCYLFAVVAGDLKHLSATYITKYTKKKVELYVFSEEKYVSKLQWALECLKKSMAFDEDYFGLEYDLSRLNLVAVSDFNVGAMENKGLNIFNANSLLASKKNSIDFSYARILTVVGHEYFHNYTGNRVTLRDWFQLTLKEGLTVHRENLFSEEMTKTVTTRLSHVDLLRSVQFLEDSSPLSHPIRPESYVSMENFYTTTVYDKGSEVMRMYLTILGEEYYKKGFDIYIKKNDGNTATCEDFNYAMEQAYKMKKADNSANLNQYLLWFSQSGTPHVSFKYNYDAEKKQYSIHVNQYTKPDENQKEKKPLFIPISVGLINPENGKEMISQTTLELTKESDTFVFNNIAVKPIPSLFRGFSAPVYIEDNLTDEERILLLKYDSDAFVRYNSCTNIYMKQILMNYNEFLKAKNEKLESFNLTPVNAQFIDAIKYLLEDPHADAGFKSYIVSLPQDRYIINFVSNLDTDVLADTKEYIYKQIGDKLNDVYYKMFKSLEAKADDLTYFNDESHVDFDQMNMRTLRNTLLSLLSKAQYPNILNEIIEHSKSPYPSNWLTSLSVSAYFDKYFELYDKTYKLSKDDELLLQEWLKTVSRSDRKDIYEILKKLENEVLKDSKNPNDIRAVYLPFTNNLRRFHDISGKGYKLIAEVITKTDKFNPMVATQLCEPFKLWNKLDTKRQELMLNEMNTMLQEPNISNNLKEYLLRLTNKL
Take `O=C(Nc1nc2c(Br)cc(Br)cc2c(=O)s1)c1ccco1`: the inhibition (as a rule, the drop in the measured response relative to a control, in per cent) is 3.61% (inactive).

In the case of `CCN(CC)Cc1c(O)ccc2c(-c3ccccc3)cc(=O)oc12`, the inhibition is 8.74% (inactive).

Take `O=C(CSc1nnc(SCc2ccccc2)s1)N/N=C/c1ccc(Cl)cc1Cl`: the inhibition is 5.23% (inactive).

Take `O=C1CCn2nc(-c3ccc(Cl)cc3)cc2N1`: the inhibition is 0.78% (inactive). Regarding `CCC(C)(C(=O)NC1CCCCC1)N(CC1CCCO1)C(=O)CNC(=O)c1ccccc1` (stereo unspecified), the inhibition was 4.25% (inactive). For `Cc1ccccc1Cn1nnc2c1C(=O)c1ccccc1C2=O`, the inhibition was -4.07% (inactive).

In the case of `COc1ccccc1NC(=O)c1ccc(-n2cncn2)nc1`, the inhibition is 18.8% (inactive). Under `CC(=O)Cc1nsc(NC(=O)c2ccco2)n1` stands 0.74% (inactive). Consider `Cc1cc(SCC(=O)N/N=C/c2ccc(O)cc2O)c(C)cc1Br`, for which the inhibition was 24% (active).

In the case of `C/C=C/C(=O)N1CC2(CC(c3cccc(NC(=O)CC(c4ccccc4)c4ccccc4)c3)=NO2)C[C@H]1C(N)=O` (stereo partly specified), the inhibition was 12.4% (inactive).

On to `CCc1ccc(NC(=O)CSCCO)cc1`, for which the inhibition was -0.74% (inactive). As to `O=C(N/N=C(\Cc1ncc[nH]1)c1ccccc1)c1cccnc1`, the inhibition is 16.6% (inactive).

`COc1cc(/C=N/N=C2/NC(=O)C(CC(=O)O)S2)ccc1OCc1ccc(Cl)cc1` (stereo unspecified): the inhibition is 21.8% (inactive).

Take `Cc1c(N/C=C/C(=O)c2ccc(Cl)cc2)c(=O)n(-c2ccccc2)n1C`: the inhibition was 4.02% (inactive). In the case of `COc1ccccc1NS(=O)(=O)c1cccc(NC(=O)Nc2ccccc2)c1`, the inhibition is 2.5% (inactive). On to `CCn1c(C)nc2cc(C(=O)NNC(=S)Nc3ccc(Cl)cc3)ccc21`, for which the inhibition is -13.2% (inactive). As to `Cc1ccc(-c2csc3ncnc(NS(=O)(=O)c4ccc(Cl)cc4)c23)cc1`, the inhibition was -5.44% (inactive). Take `CCC(C)NC(=O)COC(=O)c1csc2c1CCCC2` (stereo unspecified): the inhibition was 7.63% (inactive). Consider `CCOC(=O)Cc1cc(=O)n2[nH]c(C(C)(C)C)cc2n1`, for which the inhibition is 4.13% (inactive). For the compound `Cn1ncc(Br)c1C(=O)Nc1ccc(Br)cn1`, the inhibition is -3.07% (inactive). To `CC1CCCCN1Cc1c(O)ccc2c(=O)c(-c3nc4ccccc4s3)c(N)oc12` (stereo unspecified) belongs 17.1% (inactive); to `CCOc1ccc(N(C(=O)c2ccccc2Cl)C2=NC(C)(C)CS2)cc1`, 5.11% (inactive); to `CC(/C=N/NC(=O)Cn1cnc2c1c(=O)n(C)c(=O)n2C)=C\c1ccco1`, 5.25% (inactive). On to `CCOC(=O)C/C(C)=N\Nc1nc(-c2ccccc2)cs1`, for which the inhibition was 1.35% (inactive). Take `CCOC(=O)C1=C(O)/C(=C/c2ccc(OCC(=O)O)c(OC)c2)SC1=Nc1ccc(OCC)cc1`: the inhibition is 13.2% (inactive). Regarding `NS(=O)(=O)c1ccc(CCNC(=O)CSc2ccc(Cl)cc2)cc1`, the inhibition was 9.38% (inactive). Under `Nc1c(N(CCO)C(=O)C2CCCCC2)c(=O)[nH]c(=O)n1Cc1ccccc1` stands 3.34% (inactive); under `O=S(=O)(Nc1cccnc1)c1cc(Cl)ccc1Cl`, 25.4% (active). Turning to `O=C(O)c1cccc(CSc2n[nH]c(-c3ccc(Cl)cc3Cl)n2)c1`, the inhibition was 7.08% (inactive). Take `O=C(CCC1CC(=O)Nc2ccccc21)NCc1ccc(F)cc1` (stereo unspecified): the inhibition is 5.98% (inactive). For the compound `CN(CC(=O)Nc1ccc(F)cc1)C(=O)COc1ccc(C(=O)c2ccccc2)cc1`, the inhibition is 2.01% (inactive). In the case of `CCCc1cc(=O)oc2cc(C)c(CN3CCCC3)c(O)c12`, the inhibition was 13.2% (inactive). In the case of `O=[N+]([O-])c1ccc(Cl)cc1N1CCCCC1`, the inhibition is 4.92% (inactive). As to `C=CCn1c(=O)c2ccccc2n2c(SCc3nnc(-c4ccccc4Br)o3)nnc12`, the inhibition is 2.98% (inactive). Under `CCCc1nnc(NC(=O)CCC(=O)N2CCN(S(=O)(=O)c3ccc(C)cc3)CC2)s1` stands 3.35% (inactive); under `CCOC(=O)c1ccc(N=c2sc(C(=O)OC)cc(=O)n2Cc2ccc3c(c2)OCO3)cc1`, 4.78% (inactive); under `COc1cc(/C=C(/C#N)c2nc(-c3cc4ccccc4oc3=O)cs2)cc([N+](=O)[O-])c1O`, 11% (inactive). For `N#C/C(=C\c1ccc(O)c(O)c1)S(=O)(=O)c1ccccc1`, the inhibition was 24.6% (active). To `Cc1ccccc1OCC(=O)Nc1ccc2oc(=O)ccc2c1` belongs 16.6% (inactive); to `Cc1cnc(NC(=O)c2sc3ccccc3c2Cl)s1`, 5.85% (inactive). For `Cn1c(Cn2nnc(-c3ccccc3)n2)nnc1SCc1ccccc1Cl`, the inhibition is 0.85% (inactive). Turning to `O=C(CCCN1C(=O)/C(=C/c2ccccc2Cl)SC1=S)NNC(=O)c1cccnc1`, the inhibition is 2.83% (inactive). Under `Cn1nnnc1SCC(=O)Nc1c(Cl)cccc1Cl` stands -11.1% (inactive); under `O=C(Cc1c(C(=O)O)[nH]c2ccc(Cl)cc12)Nc1ccc2c(c1)OCCO2`, 4.87% (inactive); under `COc1ccc(NC(=O)Nc2ccc(OCC(=O)N3CCOCC3)cc2)cc1OC`, 0.44% (inactive). On to `CC(=O)Nc1ccc(NC(=O)Cn2nc([N+](=O)[O-])c(Br)c2C)cc1`, for which the inhibition is -1.26% (inactive). Turning to `Cc1ccc(C)c2[nH]c(=O)c(CN(Cc3ccco3)S(=O)(=O)c3ccc4c(c3)OCCO4)cc12`, the inhibition was 11.6% (inactive). As for `NS(=O)(=O)c1ccc(NC(=S)NC(=O)/C=C/c2ccco2)cc1`, the inhibition was 22.5% (inactive). As to `CC1CCN(CC(=O)Nc2cccc([N+](=O)[O-])c2)CC1`, the inhibition was -0.43% (inactive). `COc1ccc(C(=O)C(/C=N/O)=N/Nc2ccc(F)cc2)cc1`: the inhibition was 4.27% (inactive). In the case of `C=CCSc1nnc(NC(=O)c2ccc(Cl)nc2)s1`, the inhibition is 2.22% (inactive). Take `CCC(=O)N(Cc1ccco1)C1CC(=O)N(c2ccccc2)C1=O` (stereo unspecified): the inhibition was 0.67% (inactive).

Regarding `CCN(CC)S(=O)(=O)c1ccc(-c2nnc(SCC(C)=O)o2)cc1`, the inhibition was 26.5% (active).

As to `COc1cc(/C=C/C(=O)O)ccc1OS(=O)(=O)c1ccc(C)cc1`, the inhibition is 0.48% (inactive). On to `CCCn1c(N2CCN(C)CC2)nc2c1c(=O)[nH]c(=O)n2C`, for which the inhibition is -4.63% (inactive). Under `CCCc1nnc(NC(=O)NCCN2C(=O)C3C4C=CC(C4)C3C2=O)s1` (stereo unspecified) stands 0.7% (inactive); under `Cn1c(CNc2ccccc2O)nc2ccccc21`, 25% (active); under `CCc1nc(NCc2ccco2)c2oc3ccccc3c2n1`, 2.95% (inactive). Turning to `O=C(O)c1ccccc1N/N=C/c1cc(Br)cc(Br)c1O`, the inhibition is 17.7% (inactive). `CCOc1cc(C2C3=C(CCCC3=O)N(C)C3=C2C(=O)CCC3)cc(Cl)c1O`: the inhibition is 18.7% (inactive). In the case of `C=CCn1c(CNc2ccc(C)cc2)nnc1SCC(=O)N/N=C/c1ccc(O)cc1O`, the inhibition is 37% (active).
